# Columns and labels:
# Experiment in all cases: DAPPL (digital affinity profiling via proximity ligation, sequencing); 10 mM Tris-HCl pH 7.5, 50 mM NaCl, 1 mM DTT, 4% glycerol, room temperature, 30 min; GST-TFs on glutathione beads, 16-mer random dsDNA library, 0.1% formaldehyde crosslink after washing; high values mean tight binding
# FLI1 = target: T1, FLI1 (Homo sapiens, UniProt Q01543 1-452); settings: protein: recombinant; tags: N-terminal GST; dsDNA, one strand shown
# T1 sequence: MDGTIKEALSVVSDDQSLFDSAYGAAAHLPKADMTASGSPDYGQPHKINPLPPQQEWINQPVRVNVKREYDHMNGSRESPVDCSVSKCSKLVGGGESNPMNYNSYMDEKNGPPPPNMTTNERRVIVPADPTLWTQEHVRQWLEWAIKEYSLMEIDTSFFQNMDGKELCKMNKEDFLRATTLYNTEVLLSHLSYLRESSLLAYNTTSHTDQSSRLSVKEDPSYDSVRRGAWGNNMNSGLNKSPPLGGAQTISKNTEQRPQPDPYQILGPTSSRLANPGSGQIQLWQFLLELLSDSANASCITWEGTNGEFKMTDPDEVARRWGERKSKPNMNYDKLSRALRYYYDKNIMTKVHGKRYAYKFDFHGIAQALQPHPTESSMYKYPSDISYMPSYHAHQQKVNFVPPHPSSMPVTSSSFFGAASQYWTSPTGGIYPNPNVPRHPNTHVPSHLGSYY
# Method in brief: (§1)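 After expression in yeast as GST fusions, human transcription factors were bound to glutathione beads, DNA-barcoded and mixed with a tag-only sample. The pools were incubated with 200 nmole of a 16-mer random double-stranded DNA library in Tris/NaCl/DTT/glycerol buffer (30 min, room temperature), washed and crosslinked with 0.1% formaldehyde. Proximity ligation with BsaI/T4 ligase ran for 1 h at 37 °C, before PCR amplification and sequencing on an Illumina NextSeq500. Binding signal is a hexamer's read frequency for a factor divided by its frequency for the tag-only sample.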
# ELK1 = target: T2, ELK1 (Homo sapiens, UniProt P19419 1-428); settings: protein: recombinant; tags: N-terminal GST; dsDNA, one strand shown
# T2 sequence: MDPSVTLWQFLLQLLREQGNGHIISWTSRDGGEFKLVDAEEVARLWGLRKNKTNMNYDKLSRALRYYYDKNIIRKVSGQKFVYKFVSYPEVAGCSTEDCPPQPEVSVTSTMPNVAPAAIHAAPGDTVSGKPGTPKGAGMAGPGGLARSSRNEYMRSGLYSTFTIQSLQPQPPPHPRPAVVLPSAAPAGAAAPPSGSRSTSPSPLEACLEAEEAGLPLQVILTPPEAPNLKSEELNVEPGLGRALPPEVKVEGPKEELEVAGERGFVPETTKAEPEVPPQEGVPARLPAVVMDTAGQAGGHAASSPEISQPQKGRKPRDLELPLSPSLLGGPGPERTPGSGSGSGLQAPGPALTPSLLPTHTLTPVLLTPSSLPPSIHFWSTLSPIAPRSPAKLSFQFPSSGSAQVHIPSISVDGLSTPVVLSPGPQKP
# Method in brief: as §1
# GABPA = target: T3, GABPA (Homo sapiens, UniProt Q06546 1-454); settings: protein: recombinant; tags: N-terminal GST; dsDNA, one strand shown
# T3 sequence: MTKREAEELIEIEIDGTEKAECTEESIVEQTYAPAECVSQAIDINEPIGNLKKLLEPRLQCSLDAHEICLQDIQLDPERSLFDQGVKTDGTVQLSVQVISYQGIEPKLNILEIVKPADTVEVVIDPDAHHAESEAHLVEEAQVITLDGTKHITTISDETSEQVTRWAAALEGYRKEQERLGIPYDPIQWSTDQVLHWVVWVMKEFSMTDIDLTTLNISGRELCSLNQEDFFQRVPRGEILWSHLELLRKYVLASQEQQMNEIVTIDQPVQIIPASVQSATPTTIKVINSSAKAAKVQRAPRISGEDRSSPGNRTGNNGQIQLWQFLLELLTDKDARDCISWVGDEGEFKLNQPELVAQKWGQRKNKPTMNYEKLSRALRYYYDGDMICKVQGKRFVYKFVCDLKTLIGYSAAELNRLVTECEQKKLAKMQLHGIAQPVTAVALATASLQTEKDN
# Method in brief: as §1
# ERG = target: T4, ERG (Homo sapiens, UniProt P11308 1-479); settings: protein: recombinant; tags: N-terminal GST; dsDNA, one strand shown
# T4 sequence: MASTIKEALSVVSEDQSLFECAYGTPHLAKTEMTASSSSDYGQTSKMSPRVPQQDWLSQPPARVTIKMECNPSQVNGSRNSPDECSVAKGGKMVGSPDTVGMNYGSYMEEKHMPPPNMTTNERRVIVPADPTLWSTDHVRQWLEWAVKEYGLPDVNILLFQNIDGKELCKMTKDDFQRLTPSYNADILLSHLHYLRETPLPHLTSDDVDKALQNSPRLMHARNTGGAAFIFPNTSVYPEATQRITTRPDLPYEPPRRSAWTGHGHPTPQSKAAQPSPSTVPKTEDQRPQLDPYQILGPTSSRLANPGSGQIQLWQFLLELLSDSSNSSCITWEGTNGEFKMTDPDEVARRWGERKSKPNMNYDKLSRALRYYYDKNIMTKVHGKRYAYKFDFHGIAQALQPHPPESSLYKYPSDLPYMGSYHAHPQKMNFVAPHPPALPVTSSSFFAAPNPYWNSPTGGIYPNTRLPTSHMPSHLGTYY
# Method in brief: as §1
# ELF1 = ELF1 (Homo sapiens, UniProt P32519 1-619); settings: protein: recombinant; tags: N-terminal GST; dsDNA, one strand shown
# ELF1, sequence (P32519 whole entry): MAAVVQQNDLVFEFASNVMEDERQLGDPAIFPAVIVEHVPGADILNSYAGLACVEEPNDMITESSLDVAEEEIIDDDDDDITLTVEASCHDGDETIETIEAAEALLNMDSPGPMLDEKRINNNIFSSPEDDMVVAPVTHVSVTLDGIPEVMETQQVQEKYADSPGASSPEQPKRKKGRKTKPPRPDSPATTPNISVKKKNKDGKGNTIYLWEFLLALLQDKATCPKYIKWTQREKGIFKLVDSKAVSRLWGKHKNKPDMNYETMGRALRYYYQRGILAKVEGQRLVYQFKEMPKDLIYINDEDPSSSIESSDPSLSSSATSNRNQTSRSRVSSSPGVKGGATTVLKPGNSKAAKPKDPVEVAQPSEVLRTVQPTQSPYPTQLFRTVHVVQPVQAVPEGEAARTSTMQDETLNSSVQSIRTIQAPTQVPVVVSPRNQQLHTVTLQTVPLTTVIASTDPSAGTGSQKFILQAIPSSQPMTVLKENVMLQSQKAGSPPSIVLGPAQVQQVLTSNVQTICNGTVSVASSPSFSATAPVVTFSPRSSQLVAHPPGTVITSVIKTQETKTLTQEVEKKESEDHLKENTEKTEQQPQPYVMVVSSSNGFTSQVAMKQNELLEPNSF
# Method in brief: as §1
# EHF = target: T5, EHF (Homo sapiens, UniProt Q9NZC4 1-300); settings: protein: recombinant; tags: N-terminal GST; dsDNA, one strand shown
# T5 sequence: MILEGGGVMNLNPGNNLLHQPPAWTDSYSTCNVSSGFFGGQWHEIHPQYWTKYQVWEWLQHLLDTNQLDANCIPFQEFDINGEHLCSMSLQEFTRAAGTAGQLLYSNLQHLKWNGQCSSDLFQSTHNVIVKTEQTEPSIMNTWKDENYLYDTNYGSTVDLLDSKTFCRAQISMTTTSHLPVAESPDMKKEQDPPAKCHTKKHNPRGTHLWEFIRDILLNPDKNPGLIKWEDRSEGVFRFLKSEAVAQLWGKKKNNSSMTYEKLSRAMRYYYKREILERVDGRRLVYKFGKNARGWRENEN
# Method in brief: as §1
# SPI1 = SPI1 (Homo sapiens, UniProt P17947 1-270); settings: protein: recombinant; tags: N-terminal GST; dsDNA, one strand shown
# Method in brief: as §1
# SPIB = SPIB (Homo sapiens, UniProt Q01892 1-262); settings: protein: recombinant; tags: N-terminal GST; dsDNA, one strand shown
# SPIB, sequence (Q01892 whole entry): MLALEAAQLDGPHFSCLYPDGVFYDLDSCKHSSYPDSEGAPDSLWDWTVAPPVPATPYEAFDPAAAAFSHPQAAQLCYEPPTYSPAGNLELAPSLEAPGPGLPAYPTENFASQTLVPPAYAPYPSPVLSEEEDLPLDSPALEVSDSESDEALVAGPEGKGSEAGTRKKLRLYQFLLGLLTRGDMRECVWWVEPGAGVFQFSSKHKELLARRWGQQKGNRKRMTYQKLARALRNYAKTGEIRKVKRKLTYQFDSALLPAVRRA
# Method in brief: as §1
# ELK3 = target: T6, ELK3 (Homo sapiens, UniProt P41970 1-407); settings: protein: recombinant; tags: N-terminal GST; dsDNA, one strand shown
# T6 sequence: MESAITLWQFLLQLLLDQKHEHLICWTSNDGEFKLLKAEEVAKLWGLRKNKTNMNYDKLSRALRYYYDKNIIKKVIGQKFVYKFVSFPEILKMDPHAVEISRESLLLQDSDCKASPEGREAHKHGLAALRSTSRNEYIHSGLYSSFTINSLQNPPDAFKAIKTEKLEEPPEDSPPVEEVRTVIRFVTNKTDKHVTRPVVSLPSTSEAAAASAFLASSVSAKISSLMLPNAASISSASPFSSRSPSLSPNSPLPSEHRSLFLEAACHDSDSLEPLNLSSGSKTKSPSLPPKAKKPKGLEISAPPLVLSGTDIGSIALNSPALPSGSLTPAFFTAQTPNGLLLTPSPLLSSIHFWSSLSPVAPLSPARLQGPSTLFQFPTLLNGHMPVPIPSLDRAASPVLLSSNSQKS
# Method in brief: as §1
# FEV = target: T7, FEV (Homo sapiens, UniProt Q99581 1-238); settings: protein: recombinant; tags: N-terminal GST; dsDNA, one strand shown
# T7 sequence: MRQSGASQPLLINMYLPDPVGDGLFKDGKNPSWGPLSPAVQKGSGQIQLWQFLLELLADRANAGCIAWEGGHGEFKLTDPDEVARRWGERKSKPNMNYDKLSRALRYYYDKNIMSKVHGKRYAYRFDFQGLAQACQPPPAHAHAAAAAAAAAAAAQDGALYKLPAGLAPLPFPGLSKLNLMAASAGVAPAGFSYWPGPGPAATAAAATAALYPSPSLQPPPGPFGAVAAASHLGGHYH
# Method in brief: as §1
# ETV5 = ETV5 (Homo sapiens, UniProt P41161 1-510); settings: protein: recombinant; tags: N-terminal GST; dsDNA, one strand shown
# ETV5, sequence (P41161 whole entry): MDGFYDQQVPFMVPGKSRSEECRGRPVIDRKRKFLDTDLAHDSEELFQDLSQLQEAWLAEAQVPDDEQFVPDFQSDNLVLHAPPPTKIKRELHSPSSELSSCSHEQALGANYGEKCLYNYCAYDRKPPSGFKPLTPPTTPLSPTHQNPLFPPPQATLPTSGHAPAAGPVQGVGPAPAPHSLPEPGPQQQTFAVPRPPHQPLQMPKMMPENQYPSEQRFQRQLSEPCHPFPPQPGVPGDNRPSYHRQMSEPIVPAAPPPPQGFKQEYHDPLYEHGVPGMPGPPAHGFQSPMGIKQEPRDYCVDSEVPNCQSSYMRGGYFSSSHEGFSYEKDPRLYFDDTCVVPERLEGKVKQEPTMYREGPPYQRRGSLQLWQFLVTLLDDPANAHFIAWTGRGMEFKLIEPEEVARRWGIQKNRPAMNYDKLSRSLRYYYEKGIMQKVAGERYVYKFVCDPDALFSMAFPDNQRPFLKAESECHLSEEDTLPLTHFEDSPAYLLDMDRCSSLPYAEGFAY
# Method in brief: as §1
# HSF1 = HSF1 (Homo sapiens, UniProt Q00613 1-529); settings: protein: recombinant; tags: N-terminal GST; chain copies: 3; dsDNA, one strand shown
# HSF1, sequence (Q00613 whole entry): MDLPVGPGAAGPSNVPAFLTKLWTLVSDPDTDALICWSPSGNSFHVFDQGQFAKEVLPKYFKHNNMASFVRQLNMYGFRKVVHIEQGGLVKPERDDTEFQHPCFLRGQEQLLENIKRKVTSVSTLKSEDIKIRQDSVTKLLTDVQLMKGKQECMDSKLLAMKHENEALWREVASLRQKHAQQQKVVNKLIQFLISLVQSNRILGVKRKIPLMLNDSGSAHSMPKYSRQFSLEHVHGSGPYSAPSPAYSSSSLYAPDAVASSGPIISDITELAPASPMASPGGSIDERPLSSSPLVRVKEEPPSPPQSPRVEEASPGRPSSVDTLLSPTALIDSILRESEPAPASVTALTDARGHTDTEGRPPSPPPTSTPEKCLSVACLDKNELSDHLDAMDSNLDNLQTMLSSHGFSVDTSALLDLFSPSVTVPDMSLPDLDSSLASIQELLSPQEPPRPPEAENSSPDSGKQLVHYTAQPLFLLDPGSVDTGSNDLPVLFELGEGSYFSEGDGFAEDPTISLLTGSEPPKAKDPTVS
# Method in brief: as §1
# SPIC = target: T8, SPIC (Homo sapiens, UniProt Q8N5J4 1-248); settings: protein: recombinant; tags: N-terminal GST; dsDNA, one strand shown
# T8 sequence: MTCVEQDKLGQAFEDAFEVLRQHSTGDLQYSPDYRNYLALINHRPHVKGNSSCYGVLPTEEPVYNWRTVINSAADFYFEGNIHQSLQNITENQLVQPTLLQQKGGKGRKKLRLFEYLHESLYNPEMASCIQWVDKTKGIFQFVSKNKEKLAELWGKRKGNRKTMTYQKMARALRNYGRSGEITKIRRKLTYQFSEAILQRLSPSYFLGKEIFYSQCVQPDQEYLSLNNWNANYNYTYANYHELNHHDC
# Method in brief: as §1
# ELF4 = ELF4 (Homo sapiens, UniProt Q99607 1-663); settings: protein: recombinant; tags: N-terminal GST; dsDNA, one strand shown
# ELF4, sequence (Q99607 whole entry): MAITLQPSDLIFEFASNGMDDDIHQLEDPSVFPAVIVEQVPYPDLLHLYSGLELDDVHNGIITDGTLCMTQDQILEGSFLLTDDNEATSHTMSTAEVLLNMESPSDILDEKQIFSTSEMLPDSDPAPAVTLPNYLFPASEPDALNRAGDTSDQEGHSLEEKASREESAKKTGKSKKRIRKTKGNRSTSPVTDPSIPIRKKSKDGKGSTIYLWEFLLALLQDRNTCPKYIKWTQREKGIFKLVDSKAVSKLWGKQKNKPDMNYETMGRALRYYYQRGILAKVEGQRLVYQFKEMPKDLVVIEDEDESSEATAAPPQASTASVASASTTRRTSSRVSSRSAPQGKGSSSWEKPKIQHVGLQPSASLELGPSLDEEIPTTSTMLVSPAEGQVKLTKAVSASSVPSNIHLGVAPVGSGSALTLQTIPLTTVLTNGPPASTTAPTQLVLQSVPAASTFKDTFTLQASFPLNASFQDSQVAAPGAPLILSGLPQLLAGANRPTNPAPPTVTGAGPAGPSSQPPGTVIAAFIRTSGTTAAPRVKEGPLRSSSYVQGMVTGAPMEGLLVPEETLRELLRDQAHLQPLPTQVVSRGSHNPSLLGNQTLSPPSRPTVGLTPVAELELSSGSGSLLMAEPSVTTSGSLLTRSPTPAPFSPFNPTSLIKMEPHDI
# Method in brief: as §1
# ELK4 = target: T9, ELK4 (Homo sapiens, UniProt P28324-2 1-405); settings: protein: recombinant; tags: N-terminal GST; dsDNA, one strand shown
# T9 sequence: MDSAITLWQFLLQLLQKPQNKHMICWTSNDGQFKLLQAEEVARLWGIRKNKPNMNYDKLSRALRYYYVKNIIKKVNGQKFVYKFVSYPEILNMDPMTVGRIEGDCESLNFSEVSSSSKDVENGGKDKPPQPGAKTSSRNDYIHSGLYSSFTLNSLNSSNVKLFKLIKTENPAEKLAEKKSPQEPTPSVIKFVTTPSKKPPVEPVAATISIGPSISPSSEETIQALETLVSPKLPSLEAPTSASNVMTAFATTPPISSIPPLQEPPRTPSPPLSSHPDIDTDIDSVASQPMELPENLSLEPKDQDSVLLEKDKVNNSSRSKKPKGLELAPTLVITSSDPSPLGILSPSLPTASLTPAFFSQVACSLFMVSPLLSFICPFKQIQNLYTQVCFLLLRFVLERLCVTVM
# Method in brief: as §1
# ETV2 = target: T10, ETV2 (Homo sapiens, UniProt O00321 1-342); settings: protein: recombinant; tags: N-terminal GST; dsDNA, one strand shown
# T10 sequence: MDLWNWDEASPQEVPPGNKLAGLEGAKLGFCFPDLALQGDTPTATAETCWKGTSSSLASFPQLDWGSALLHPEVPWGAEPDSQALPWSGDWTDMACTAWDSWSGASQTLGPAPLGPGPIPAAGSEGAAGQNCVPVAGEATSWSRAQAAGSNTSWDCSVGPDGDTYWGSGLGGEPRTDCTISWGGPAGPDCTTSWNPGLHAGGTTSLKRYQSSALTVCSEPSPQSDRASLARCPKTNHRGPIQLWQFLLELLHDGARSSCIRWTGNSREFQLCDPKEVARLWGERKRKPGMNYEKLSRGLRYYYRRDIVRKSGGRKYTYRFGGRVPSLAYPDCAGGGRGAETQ
# Method in brief: as §1
# ELF3 = target: T11, ELF3 (Homo sapiens, UniProt P78545 1-371); settings: protein: recombinant; tags: N-terminal GST; dsDNA, one strand shown
# T11 sequence: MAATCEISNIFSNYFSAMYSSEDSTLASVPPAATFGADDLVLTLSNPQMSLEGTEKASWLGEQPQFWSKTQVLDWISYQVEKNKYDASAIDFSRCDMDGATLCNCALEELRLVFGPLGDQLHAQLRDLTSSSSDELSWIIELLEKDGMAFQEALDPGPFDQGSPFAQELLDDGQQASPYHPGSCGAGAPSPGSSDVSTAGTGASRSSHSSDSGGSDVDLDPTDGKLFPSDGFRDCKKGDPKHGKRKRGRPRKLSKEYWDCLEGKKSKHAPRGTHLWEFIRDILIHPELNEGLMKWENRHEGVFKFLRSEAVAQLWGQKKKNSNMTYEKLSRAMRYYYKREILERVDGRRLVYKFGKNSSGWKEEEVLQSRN
# Method in brief: as §1
# CRX = CRX (Homo sapiens, UniProt O43186 1-299); settings: protein: recombinant; tags: N-terminal GST; dsDNA, one strand shown
# CRX, sequence (O43186 whole entry): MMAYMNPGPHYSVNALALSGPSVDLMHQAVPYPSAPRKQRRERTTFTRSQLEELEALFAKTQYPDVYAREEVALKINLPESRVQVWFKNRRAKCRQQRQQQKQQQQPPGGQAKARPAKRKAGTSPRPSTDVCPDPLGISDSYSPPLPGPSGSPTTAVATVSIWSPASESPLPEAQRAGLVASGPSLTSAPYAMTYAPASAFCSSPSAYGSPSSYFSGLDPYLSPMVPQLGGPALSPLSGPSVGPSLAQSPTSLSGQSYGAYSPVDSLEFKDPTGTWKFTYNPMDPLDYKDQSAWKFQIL
# Method in brief: as §1
# ETV1 = ETV1 (Homo sapiens, UniProt P50549 1-477); settings: protein: recombinant; tags: N-terminal GST; dsDNA, one strand shown
# ETV1, sequence (P50549 whole entry): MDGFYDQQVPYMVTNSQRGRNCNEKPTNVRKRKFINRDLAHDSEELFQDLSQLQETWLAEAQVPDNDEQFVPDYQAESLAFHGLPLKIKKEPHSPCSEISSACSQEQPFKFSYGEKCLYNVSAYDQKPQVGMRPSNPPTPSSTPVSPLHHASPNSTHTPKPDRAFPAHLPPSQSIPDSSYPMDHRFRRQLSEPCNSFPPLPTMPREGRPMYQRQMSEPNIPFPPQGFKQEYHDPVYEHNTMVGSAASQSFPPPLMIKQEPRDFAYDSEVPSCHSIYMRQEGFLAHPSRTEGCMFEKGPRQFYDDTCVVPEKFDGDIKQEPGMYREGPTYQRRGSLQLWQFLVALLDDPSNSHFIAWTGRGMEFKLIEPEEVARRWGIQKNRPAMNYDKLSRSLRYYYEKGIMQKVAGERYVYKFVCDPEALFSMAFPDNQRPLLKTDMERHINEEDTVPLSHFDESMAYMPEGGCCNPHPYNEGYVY
# Method in brief: as §1
sequence,measurement,setting,value
GCTCTA,binding signal,FLI1,"1.17 fold enrichment (6-mer frequency, TF over GST control)"
same,binding signal,ELK1,"1.09 fold enrichment (6-mer frequency, TF over GST control)"
same,binding signal,GABPA,"1.11 fold enrichment (6-mer frequency, TF over GST control)"
same,binding signal,ERG,"1.24 fold enrichment (6-mer frequency, TF over GST control)"
same,binding signal,ELF1,"1.13 fold enrichment (6-mer frequency, TF over GST control)"
same,binding signal,EHF,"1.23 fold enrichment (6-mer frequency, TF over GST control)"
same,binding signal,SPI1,"1.04 fold enrichment (6-mer frequency, TF over GST control)"
same,binding signal,SPIB,"1.09 fold enrichment (6-mer frequency, TF over GST control)"
same,binding signal,ELK3,"1.09 fold enrichment (6-mer frequency, TF over GST control)"
same,binding signal,FEV,"1.15 fold enrichment (6-mer frequency, TF over GST control)"
same,binding signal,ETV5,"1.21 fold enrichment (6-mer frequency, TF over GST control)"
same,binding signal,HSF1,"1.34 fold enrichment (6-mer frequency, TF over GST control)"
same,binding signal,SPIC,"1.26 fold enrichment (6-mer frequency, TF over GST control)"
same,binding signal,ELF4,"1.21 fold enrichment (6-mer frequency, TF over GST control)"
same,binding signal,ELK4,"1.07 fold enrichment (6-mer frequency, TF over GST control)"
same,binding signal,ETV2,"1.19 fold enrichment (6-mer frequency, TF over GST control)"
same,binding signal,ELF3,"1.28 fold enrichment (6-mer frequency, TF over GST control)"
same,binding signal,CRX,"1.36 fold enrichment (6-mer frequency, TF over GST control)"
same,binding signal,ETV1,"1.11 fold enrichment (6-mer frequency, TF over GST control)"
